Assay [1] in a line: kinase inhibitors against Plasmodium liver-stage infection, cell-based, known kinase inhibitor set, luminescence, hepatoma host viability (AID 624392; call rule not given here;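 further: infected cells incubated roughly two days before readout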). To be noted: Plasmodium liver stage in hepatoma cells, luciferase luminescence, concentration not given here; liver cell % of control: measured here: host liver cell viability; parasite % of control: stronger effect = lower value.
Assay [2] can be described thus: LFS_MB_1R medulloblastoma cell growth inhibition, synergistic combos for chromothripsis tumors, cisplatin or BGB combos (AID 1671452).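 Further: cells exposed for 96 hours before readout.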 The settings on record: LFS_MB_1R medulloblastoma cells, stronger effect = higher value.
Assay [3] is described as follows: CRL2098 osteosarcoma cell growth inhibition, synergistic combos for chromothripsis tumors, BGB or cisplatin IC20 combos (AID 1671454).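 Further: cells exposed for 96 h before readout; 0% = vehicle DMSO and 100% = killing by high DMSO.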 To be noted: CRL2098 osteosarcoma cells, drug combinations, stronger effect = higher value.
Assay [4] in a line: HD-MB03 medulloblastoma cell growth inhibition, synergistic combos for chromothripsis tumors, BGB or cisplatin IC20 combos (AID 1671455; in the data active means inhibition above about 83%;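 further: 0% = vehicle DMSO and 100% = high DMSO as cytotoxic control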). To be noted: HD-MB03 medulloblastoma cells, stronger effect = higher value.
The nature of assay [5]: UWB1.289 ovarian carcinoma cell growth inhibition, synergistic combos for chromothripsis tumors, BGB or cisplatin combos (AID 1671456).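 Further: cells exposed to compound for four days; 0% = vehicle DMSO and 100% = killing by high DMSO.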 The settings on record: UWB1.289 ovarian carcinoma cells, stronger effect = higher value.
Assay [6] in a line: LFS_MB_2R medulloblastoma cell growth inhibition, synergistic combos for chromothripsis tumors, cisplatin combos (AID 1671457).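 Further: cells exposed to compound for four days before readout.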 The settings on record: LFS_MB_2R medulloblastoma cells, stronger effect = higher value.
Assay [7] is described as follows: UWB1.289_BRCA1 ovarian cancer growth, cell-based, BGB or cisplatin combinations (AID 1671459). The settings on record: UWB1.289 BRCA1 ovarian carcinoma, drug combinations, stronger effect = higher value.
The nature of assay [8]: human astrocyte viability loss, single and combined drugs, cytotoxicity control for chromothriptic childhood tumor combination screen, cell-based, BGB or cisplatin IC20 combos (AID 1671460).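 Further: cells exposed to compounds for 96 hours before viability readout; 0% = vehicle and 100% = killing control.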 To be noted: Human astrocytes, drug combinations, stronger effect = higher value.
Assay [9] is described as follows: growth inhibition of CRL1545 osteosarcoma cells, cell-based, cisplatin and BGB IC20 combos (AID 1671464).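 Further: cells exposed to compound for 96 hours before readout; 0% = vehicle DMSO and 100% = high DMSO killing control.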 The settings on record: stronger effect = higher value.
The nature of assay [10]: liver-stage malaria parasite growth inhibition, primary screen, cell-based, HepG2, luciferase luminescence, HepG2 viability (AID 624349; in the data active means parasite load remaining mostly below about 12%, no sharp cut-off; inactive means mostly above about 10%;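 further: 100% = mean of DMSO negative control wells on the same plate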). The settings on record: P. berghei liver stage in HepG2, luciferase luminescence, concentration not given here; parasite load remaining: stronger effect = lower value; viability: measured here: HepG2 viability without parasites.
Assay [11] is described as follows: viability rescue of complex I mutant cybrids, primary screen, cell-based, galactose medium, ATP luminescence (AID 1645843;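 active means z-score of at least 1.8 in each of two replicates, scored against plate mean and spread of sample wells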;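 further: positive z means more ATP and so rescue of galactose-driven cybrid death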). To be noted: complex I mutant cybrid cells, 72 h, stronger effect = higher value.
[12] abbreviates: measured here: combination with BGB IC40, at 0.05 µM.
The mark [13] stands for this setting: measured here: combination with cisplatin, at 0.5 µM.
Where [14] appears, read: measured here: combination with cisplatin, at 5 µM.
Setting [15] is: measured here: combination with BGB at IC20, at 0.5 µM.
Where [16] appears, read: measured here: combination with cisplatin at IC20, at 0.5 µM.
Setting [17] is: measured here: combo with BGB at IC20, at 0.5 µM.
Setting [18] is: measured here: combo with cisplatin at IC20, at 0.5 µM.
Where [19] appears, read: measured here: inhibition with BGB combination, at 0.05 µM.
The mark [20] stands for this setting: measured here: inhibition with cisplatin combination, at 0.05 µM.
The mark [21] stands for this setting: BGB combination, concentration series, at 5 µM.
The mark [22] stands for this setting: cisplatin combination, concentration series, at 5 µM.
Where [23] appears, read: measured here: combo with BGB IC20, at 0.5 µM.
The mark [24] stands for this setting: measured here: combo with cisplatin IC20, at 0.5 µM.
[25] abbreviates: measured here: with BGB IC20 combination, at 0.5 µM.
[26] abbreviates: measured here: with cisplatin IC20 combination, at 0.5 µM.

Several values for one entry are separate records, joined by “and”; a condition that tells them apart may be missing. Identical values can stand only once. More than one record can exist for a structure, and the calls need not agree. Activity calls are given as the source filed them. Unless noted, no stated cut-off is given here; in the data, active means inhibition above about 80%; inactive means the rest.

For `O=C(Nc1cn[nH]c1-c1nc2ccc(CN3CCOCC3)cc2[nH]1)NC1CC1`, in assay [1], the liver cell % of control was 44.3% and 46.2% and 49.7%; the parasite % of control is 0.367% (inactive) and 0.333% (inactive) and 0.278% (inactive).

By inhibition is commonly meant the change of the read-out against control, counted positive when it falls. Take `Cc1[nH]c2ccccc2c1CCNCc1ccc(/C=C/C(=O)NO)cc1`: the inhibition in [2] (at 0.5 µM) is 93.3% (active) and 50.3% (inactive); in assay [2] (setting [12]), 50.6% and -33.1%; in assay [2] (setting [13]) it was 94.8% and 59%; in assay [2] (setting [14]), 101% and 94.7%; in assay [3] (at 0.5 µM), 96% (active) and 13.2% (inactive); in assay [3] (setting [15]), 95% and 15.5%. Moreover, the inhibition was 96.9% and -1.5% in assay [3] (setting [16]); 99.9% (active) and 93.8% (active) in [4] (at 0.5 µM); 99.8% and 96.6% in assay [4] (setting [17]); 99.9% and 99.7% in assay [4] (setting [18]); 82.2% (active) and 51.9% (inactive) in [5] (at 0.5 µM); 27.3% and -1.85% in assay [5] (setting [19]). In addition, the inhibition in [5] (setting [20]) was 42.8% and 21.6%; in assay [6] (at 0.5 µM), 91.3% (active) and 29.2% (inactive); in assay [6] (setting [13]) it was 101% and 47.2%; in assay [6] (setting [14]) it was 109% and 98.7%; in [7] (setting [21]), 121% and 109%; in assay [7] (at 0.5 µM), 90.3% (active) and 56.4% (inactive). The inhibition was 127% and 128% in [7] (setting [22]); 101% (active) and 33.3% (inactive) in assay [8] (at 0.5 µM); 102% and 30.8% in assay [8] (setting [23]); 99.8% and 22.1% in [8] (setting [24]); 96.5% (active) and 85.3% (active) in assay [9] (at 0.5 µM); 95.5% and 73.9% in [9] (setting [25]). Moreover, the inhibition in assay [9] (setting [26]) was 96.9% and 90.9%; in assay [9] (single agent, at 0.05 µM) it was 93.3% and 52.8%; in assay [9] (single agent, at 5 µM), 98.9% and 97.5%.

Usually viability stands for a per cent measure of how many cells are alive, often set against a control. For `Cc1[nH]c(/C=C2\C(=O)Nc3ccc(S(=O)(=O)N(C)c4cccc(Cl)c4)cc32)c(C)c1C(=O)N1CCN(C)CC1`, in [10], the parasite load remaining was 38.5% (inactive) and the viability came to 69.6%.

Consider `O=C(O)c1ccc2c(c1)nc(Nc1cccc(Cl)c1)c1ccncc12`, for which, in assay [1], the liver cell % of control is 84.7% and 84.9% and 89.8%; the parasite % of control was 247% (inactive) and 142% (inactive) and 94.6% (inactive).

Regarding `CN(C)CCN1C(=O)c2cccc3cc(N)cc(c23)C1=O`, the inhibition in [2] (at 0.5 µM) was -23% (inactive); in [2] (setting [12]), -41.2%; in assay [2] (setting [13]), -45%; in assay [2] (setting [14]) it was 16.5%; in assay [3] (at 0.5 µM), -63% (inactive); in assay [3] (setting [15]), -22.2%. The inhibition in assay [3] (setting [16]) is -129%; in assay [4] (at 0.5 µM), 1.51% (inactive); in assay [4] (setting [17]), -11.9%; in assay [4] (setting [18]), 14.4%; in [5] (at 0.5 µM) it was -5.91% (inactive); in assay [5] (setting [19]) it was -1.98%. The inhibition was -18.9% in assay [5] (setting [20]); -25.1% (inactive) in assay [6] (at 0.5 µM); -29.2% in assay [6] (setting [13]); -2.51% in assay [6] (setting [14]); 38.8% in [7] (setting [21]); -2.87% (inactive) in assay [7] (at 0.5 µM). In addition, the inhibition in [7] (setting [22]) is 37.9%; in assay [8] (at 0.5 µM), 2.38% (inactive); in assay [8] (setting [23]) it was -2.82%; in assay [8] (setting [24]), -2.98%; in assay [9] (at 0.5 µM), -31.5% (inactive); in [9] (setting [25]) it was -17.6%. Further, the inhibition was -40.7% in assay [9] (setting [26]); -14.5% in [9] (single agent, at 0.05 µM); 59.5% in assay [9] (single agent, at 5 µM).

As for `CCCCCCCCCCCC(CC1OC(=O)C1CCCCCC)OC(=O)C(CC(C)C)NC=O` (stereo not drawn), in [11], the z-score is -1.84 (inactive).

Turning to `Cc1ccc2nc(NCCN)c3ncc(C)n3c2c1`, the inhibition in assay [2] (at 0.5 µM) is 1.37% (inactive); in assay [2] (setting [12]) it was -13.1%; in assay [2] (setting [13]), -5.04%; in assay [2] (setting [14]), 83.6%; in assay [3] (at 0.5 µM), -21.4% (inactive); in assay [3] (setting [15]), 13.8%. In addition, the inhibition in [3] (setting [16]) is -60.3%; in [4] (at 0.5 µM), -5.33% (inactive); in assay [4] (setting [17]), -7.44%; in assay [4] (setting [18]), -1.09%; in assay [5] (at 0.5 µM), -4.12% (inactive); in assay [5] (setting [19]) it was -17.4%. Further, the inhibition in [5] (setting [20]) is -11.7%; in [6] (at 0.5 µM), -14.5% (inactive); in assay [6] (setting [13]), -10.3%; in [6] (setting [14]), 15.9%; in assay [7] (setting [21]), 91.7%; in [7] (at 0.5 µM), 1.55% (inactive). In addition, the inhibition in assay [7] (setting [22]) is 76.1%; in assay [8] (at 0.5 µM), -0.35% (inactive); in [8] (setting [23]), 0.763%; in [8] (setting [24]) it was 2.83%; in assay [9] (at 0.5 µM), -12.7% (inactive); in [9] (setting [25]), -11.3%. Besides, the inhibition was -13.3% in assay [9] (setting [26]); -17.3% in assay [9] (single agent, at 0.05 µM); 99.7% in assay [9] (single agent, at 5 µM).

The values above are taken from PubChem BioAssay.
